Compound activity deposited in PubChem BioAssay by The Scripps Research Institute Molecular Screening Center.
An excerpt weighted towards active compounds, which were near 4.8% of everything screened.
ssDAF-12 act = S. stercoralis DAF-12 nuclear receptor activators, primary screen, cell-based, luminescence, HEK293, GRIP1 co-expression, lit1-tk-luc; Nuclear hormone receptor DAF-12 (Strongyloides stercoralis); HEK293 ssDAF-12/GRIP1 lit1-tk-luc reporter; % of 3 µM dafachronic acid response; activation, % at 6.8 µM; 370,000 compounds, 1% hits; AID 652126, 2013;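 active = activation above the mean over all tested compounds plus 3 SD, cut at about 0.9% in these data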;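 note: 0% = DMSO-only wells and 100% = 3 µM delta7-dafachronic acid wells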
hcDAF-12 act = H. contortus DAF-12 nuclear receptor activators, primary screen, cell-based, luminescence, HEK293, lit1-tk-luc reporter; 370,000 compounds, 1.4% hits; activation, % at 6.8 µM; HEK293 hcDAF-12 lit1-tk-luc reporter; 0% DMSO, 100% Δ7-dafachronic acid;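 active = activation above the mean of all tested compounds plus 3 SD, cut at about 5.5% in these data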;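 note: 100% = response to 3 µM Δ7-dafachronic acid high control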
DAX1 inh-1 = DAX1 (NR0B1) inhibitors, primary screen, cell-based, HEK293, Gal4-DAX1, luciferase luminescence. AID 504766, 2011. 340,000 compounds, 0.99% hits. inhibition, % at 6.75 µM. Nuclear receptor subfamily 0 group B member 1 (Homo sapiens), P51843. HEK293 Gal4-DAX1 luciferase reporter;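 active = inhibition above the mean over all tested compounds plus 3 SD, cut at about 4.2% in these data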;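 note: 0% = DAX1-transfected cells with DMSO and 100% = empty-vector control cells with DMSO; inhibition shows as a rise in luminescence from relieved DAX1 repression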
SMARCA2 act = SMARCA2 (BRM) function activators, primary screen, cell-based, luminescence, high throughput. 370,000 compounds, 1% hits. MG213 cells, MMTV-luciferase reporter, dexamethasone, overnight. activation, % at 9.1 µM; in the data active = activation above about 7.8%;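 note: 0% = vehicle wells and 100% = reference activator wells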
DAX1 inh-2 = DAX1 (NR0B1) inhibitors on StAR promoter, primary screen, cell-based, luminescence, SF-1 (NR5A1), full-length DAX-1; HEK293T StAR-luciferase reporter, SF-1/DAX-1 repression relief; inhibition, % at 6.8 µM; 370,000 compounds, 1.1% hits; AID 652010, 2013;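 active = inhibition above the mean over all tested compounds plus 3 SD, cut at about 3.6% in these data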;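 note: 0% = DAX-1 cells with DMSO and 100% = cells lacking DAX-1 with DMSO; higher inhibition means more luminescence from relief of DAX-1 repression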
hgDAF12 agonist = H. glycines DAF-12 receptor agonists, primary screen, cell-based, luminescence, HEK293, GAL4 fusion, UAS-luciferase | Nuclear hormone receptor DAF-12 (Heterodera glycines), GAL4 fusion | HEK293 GAL4-hgDAF12 UAS-luciferase reporter, agonist luminescence; normalized to butyrate control | activation, % at 6.8 µM | 370,000 compounds, 1.8% hits | AID 687014, 2013;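 active = activation above a cutoff set at the mean of all screened compounds plus 3 SD, cut at about 10% in these data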;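 note: 0% = DMSO wells and 100% = sodium butyrate wells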
hgDAF12 conf = H. glycines DAF-12 receptor agonists, confirmation, cell-based, luminescence, HEK293, GAL4-LBD fusion; shares compounds with hgDAF12 agonist; HEK293 GAL4-hgDAF12 luciferase reporter, agonist mode; percent of butyrate response; activation, % at 6.8 µM; 3,300 compounds, 80% hits; AID 743050, 2013;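 active = mean activation over triplicate wells above the hit cutoff derived from the earlier primary screen, cut at about 11% in these data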;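 note: 0% = DMSO low control and 100% = 2 mM sodium butyrate high control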
LXR ag 2 = LXR agonists, Gal4 luciferase reporter, confirmation, counter-screen for hgDAF-12 agonist project, cell-based, luminescence, HEK293, H. glycines campaign | shares compounds with hgDAF12 agonist | 24 h | activation, % at 6.8 µM | 3,300 tested, under 10 active;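 active = mean activation of the triplicate above a set limit carried over from the primary screen, none filed active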
Target sequence (P55055 whole entry, looked up, the tested form may be a part): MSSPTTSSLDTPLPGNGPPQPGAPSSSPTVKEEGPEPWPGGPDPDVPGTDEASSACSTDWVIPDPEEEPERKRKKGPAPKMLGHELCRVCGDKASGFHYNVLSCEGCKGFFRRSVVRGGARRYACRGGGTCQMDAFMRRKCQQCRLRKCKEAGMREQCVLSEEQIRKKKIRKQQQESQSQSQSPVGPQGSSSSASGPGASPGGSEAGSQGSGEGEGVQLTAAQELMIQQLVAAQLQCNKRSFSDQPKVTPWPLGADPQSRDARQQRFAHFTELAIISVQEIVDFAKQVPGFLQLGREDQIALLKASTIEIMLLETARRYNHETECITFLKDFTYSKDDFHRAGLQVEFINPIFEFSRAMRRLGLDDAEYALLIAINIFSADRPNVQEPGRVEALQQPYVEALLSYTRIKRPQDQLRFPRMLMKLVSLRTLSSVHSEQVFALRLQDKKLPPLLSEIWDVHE
The depositor's hits bear a star; . = no result shown.

SMILES | ssDAF-12 act | hcDAF-12 act | DAX1 inh-1 | SMARCA2 act | DAX1 inh-2 | hgDAF12 agonist | hgDAF12 conf | LXR ag 2
O=C1c2ccccc2NC(c2ccccc2)N1/N=C/c1ccccc1 (stereo not given) | 1 | 5 | 1 | 3 | 3 | 15* | 15* | 1
O=C(Nc1cccnc1)Nc1ccc2c(c1)OCO2 | 0 | 5 | 1 | 0 | 1 | 8 | . | .
Cc1cccc(N(C(=O)Nc2ccccc2)C2=NCC(C)S2)c1 (stereo not given) | -1 | 2 | 4 | 1 | 1 | 15* | 4 | 0
COc1ccc(-c2cc(C(=O)N3CCCC3)no2)cc1 | 0 | 5 | -2 | 2 | 2 | 14* | 10 | 1
O=C(CNC(=O)c1ccccc1)OC1CCCCC1 | -1 | 3 | 2 | 6 | 3 | 16* | 18* | 1
CC(/C=C/c1ccc(OCc2ccccc2)cc1)=N\O | -1 | 6.1* | 1 | 7 | 2 | 14* | 13* | 1
O=c1c2ccccc2nnn1COc1cccc(Cl)c1 | -1 | 1 | 2 | 4 | 2 | 13* | 6 | 0
CC(=O)Nc1cccc(-c2nc3ccc(NC(C)=O)cc3s2)c1 | 1 | 4 | 1 | 6 | 1 | 19* | 12* | 1
CSc1cccc(NC(=O)c2cnn3ccccc23)c1 | 1.7* | 5 | 2 | 5 | 2 | 18* | 20* | 1
CCc1ccc(C(N)=S)cc1 | 0 | 1 | -1 | -4 | -1 | 3 | . | .
Cc1cc(C(=O)Nc2ccc3c(c2)CCC3)ccc1[N+](=O)[O-] | 0 | 2 | . | 1 | 1 | 14* | 17* | 1
O=C(/C=C/c1cccc(F)c1)Nc1nccs1 | 0 | 5 | 2 | 5 | 3 | 15* | 15* | 1
O=C(Nc1ccc2c(c1)OCO2)Nc1ccc2c(c1)OCO2 | 1 | 5 | 1 | 4 | 4.0* | 22* | 17* | 1
CCNS(=O)(=O)c1ccc(OC)c(C)c1 | -2 | -1 | 0 | -4 | 0 | 0 | . | .
Cc1c(C(=O)O)oc2c(F)cccc12 | -1 | -3 | . | 3 | 0 | -4 | . | .
Cc1ccc2nc(-c3ccc(NC(=S)NCCC(C)C)cc3)sc2c1 | 0 | 4 | 2 | 3 | 3 | 14* | 15* | 1
N#Cc1c(NC(=O)c2cnccn2)sc2c1CCCC2 | -1 | 4 | 2 | 2 | -1 | 14* | 13* | 0
Cc1noc(C)c1S(=O)(=O)NC1CCN(Cc2ccccc2)CC1 | -1 | -1 | 1 | -2 | 1 | 2 | . | .
Cc1ncoc1C(=O)N1CCc2c([nH]c3ccccc23)C1c1ccccc1F (stereo not given) | 0 | 3 | -1 | 0 | 1 | 16* | 3 | 0
COc1ccc(C2c3[nH]c4ccccc4c3C[C@H]3C(=O)N(c4ccccc4C(=O)NCCN4CCOCC4)C(=O)N23)cc1 (stereo not given in full) | 0 | 2 | -1 | 2 | 0 | 0 | . | .
C[C@@H]1ON(C)[C@H]2C[C@H]3c4cc(-c5cc6ccccc6o5)ccc4CCN3C[C@@H]12 | 0 | 2 | . | 6 | 3.7* | 13* | 8 | 0
O=C(N/N=C/c1c(-c2ccccc2)[nH]c2ccccc12)c1cccnc1 | 0 | 1 | 0 | 0 | -2 | 18* | 10 | 0
CC[C@]1(c2cccc(C)c2)C(=O)N(C(=O)OC)N1C(=O)OC | -1 | -2 | 1 | -1 | 1 | 2 | . | .
COc1ccc(C)cc1NC(=O)CSc1ccc(-c2ccccn2)nn1 | -1 | -1 | -1 | -1 | -2 | -3 | . | .
O=C(Nc1ccc2c(c1)OCCO2)NC1CCCCC1 | 1 | 5 | 0 | 4 | 2 | 13* | 16* | 1
SMILES | ssDAF-12 act | hcDAF-12 act | DAX1 inh-1 | SMARCA2 act | DAX1 inh-2 | hgDAF12 agonist | hgDAF12 conf | LXR ag 2
O=C(COc1ccccc1Cl)Nc1ccc2c(c1)OCO2 | 1 | 6.0* | 1 | 3 | 2 | 13* | 12* | 1
CCOc1ccc(C(=O)N/N=C/c2ccc(SC)cc2)cc1 | -1 | -2 | 0 | -2 | 0 | 3 | . | .
COC(=O)c1ccc(-c2ccc(Cl)cc2)nc1C | 0 | 5 | 2 | 3 | 4.3* | 14* | 20* | 1
O=C(Nc1cccnc1)c1ccc(Oc2ccccc2)cc1 | 0 | 2 | 2 | 0 | 1 | 14* | 15* | 1
C[C@H]1CN=C(N(C)C)N1CCc1ccccc1 | -1 | -1 | 2 | 1 | 0 | 2 | . | .
O=C(CCS(=O)(=O)c1ccc(Br)cc1)N1CCN(c2ccccc2)CC1 | -1 | 0 | 0 | 0 | 0 | -1 | . | .
O=S(=O)(NCCc1ccccc1)c1cccc2cccnc12 | 0 | 1 | 1 | -4 | 0 | -4 | . | .
CC(=O)c1c(C)[nH]c(C(=O)NCCc2ccccc2)c1C | 0 | 3 | 3 | 5 | 3 | 9 | . | .
CN(C)c1cccc(C(=O)NNC(=O)CN2C(=O)C3CC=CCC3C2=O)c1 (stereo not given) | -1 | 4 | 5.7* | 6 | 3 | 14* | 3 | 1
CCn1c(O)c(/C=C2\C=Nc3ccccc32)sc1=O | 0 | 4 | 2 | 6 | 2 | 14* | 22* | 1
CCC(=O)NC1=C(NC(C)c2ccccc2)C(=O)c2ccccc2C1=O (stereo not given) | -1 | 0 | 0 | 0 | 0 | -3 | . | .
CCCCn1c(N)c(N(C)C(=O)CCCn2c(=O)oc3ccccc32)c(=O)[nH]c1=O | 0 | 0 | -1 | -3 | 0 | 4 | . | .
O=C(COc1ccc(Cl)cc1Cl)NCCCn1ccnc1 | -1 | 1 | 0 | 3 | 1 | -1 | . | .
COc1ccc(-n2ncc3c(=O)n(CC(C)=O)cnc32)cc1 | -1 | 2 | 1 | -3 | 0 | 0 | . | .
